# The full data set covers some 6,500 targets. This sample favours those with a hit. About 2% of all pairs of compound and target were hits. Values without a mark were called inactive.
# Compound: COC(=O)C#Cc1ccccc1 [methyl 3-phenylpropiolate]
# Experiment: log2 ratio of iodoacetamide-alkyne labeling of the cysteine site, DMSO over compound (competition); higher = stronger covalent engagement of the cysteine by the compound, active = 1 or more
# Details: 500 µM; treatment time 1 h; system: HEK293T cell lysate
# Method in brief: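 HEK293T lysate (2 mg/mL) was incubated with electrophile (500 µM) or vehicle for 1 h at ambient temperature and then with iodoacetamide alkyne for 1 h. Labelled proteins were clicked to sCIP-TMT reagents, pooled, digested, enriched on streptavidin and measured by Orbitrap Eclipse LC-MS/MS with FAIMS, with FragPipe quantification. The per-cysteine log2 competition ratio is mean control-channel reporter intensity over mean compound-channel reporter intensity. Across three replicates with duplicate channels, cysteines quantified in only one replicate were excluded.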
# Chain of UniProt Q92945 (Q92945 whole entry, looked up): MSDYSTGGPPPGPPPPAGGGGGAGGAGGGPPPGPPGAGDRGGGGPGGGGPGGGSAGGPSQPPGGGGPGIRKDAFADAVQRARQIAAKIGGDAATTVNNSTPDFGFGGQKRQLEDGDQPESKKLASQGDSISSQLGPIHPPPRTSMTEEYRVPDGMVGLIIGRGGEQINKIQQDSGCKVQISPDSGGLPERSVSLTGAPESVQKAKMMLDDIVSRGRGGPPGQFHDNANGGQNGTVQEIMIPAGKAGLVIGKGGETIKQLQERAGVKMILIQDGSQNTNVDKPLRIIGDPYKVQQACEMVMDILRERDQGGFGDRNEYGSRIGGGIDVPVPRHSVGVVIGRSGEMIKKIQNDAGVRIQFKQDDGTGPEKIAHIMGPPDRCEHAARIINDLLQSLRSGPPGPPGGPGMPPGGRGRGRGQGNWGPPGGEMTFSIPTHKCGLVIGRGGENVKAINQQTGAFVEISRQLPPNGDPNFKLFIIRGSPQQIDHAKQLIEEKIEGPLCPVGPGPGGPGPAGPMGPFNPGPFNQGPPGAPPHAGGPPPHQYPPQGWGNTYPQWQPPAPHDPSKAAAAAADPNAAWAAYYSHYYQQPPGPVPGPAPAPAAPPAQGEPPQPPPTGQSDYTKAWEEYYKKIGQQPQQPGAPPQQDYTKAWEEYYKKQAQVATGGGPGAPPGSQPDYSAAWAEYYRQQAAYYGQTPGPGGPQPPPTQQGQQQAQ
# Chain of UniProt Q86W56 (Q86W56 whole entry, looked up): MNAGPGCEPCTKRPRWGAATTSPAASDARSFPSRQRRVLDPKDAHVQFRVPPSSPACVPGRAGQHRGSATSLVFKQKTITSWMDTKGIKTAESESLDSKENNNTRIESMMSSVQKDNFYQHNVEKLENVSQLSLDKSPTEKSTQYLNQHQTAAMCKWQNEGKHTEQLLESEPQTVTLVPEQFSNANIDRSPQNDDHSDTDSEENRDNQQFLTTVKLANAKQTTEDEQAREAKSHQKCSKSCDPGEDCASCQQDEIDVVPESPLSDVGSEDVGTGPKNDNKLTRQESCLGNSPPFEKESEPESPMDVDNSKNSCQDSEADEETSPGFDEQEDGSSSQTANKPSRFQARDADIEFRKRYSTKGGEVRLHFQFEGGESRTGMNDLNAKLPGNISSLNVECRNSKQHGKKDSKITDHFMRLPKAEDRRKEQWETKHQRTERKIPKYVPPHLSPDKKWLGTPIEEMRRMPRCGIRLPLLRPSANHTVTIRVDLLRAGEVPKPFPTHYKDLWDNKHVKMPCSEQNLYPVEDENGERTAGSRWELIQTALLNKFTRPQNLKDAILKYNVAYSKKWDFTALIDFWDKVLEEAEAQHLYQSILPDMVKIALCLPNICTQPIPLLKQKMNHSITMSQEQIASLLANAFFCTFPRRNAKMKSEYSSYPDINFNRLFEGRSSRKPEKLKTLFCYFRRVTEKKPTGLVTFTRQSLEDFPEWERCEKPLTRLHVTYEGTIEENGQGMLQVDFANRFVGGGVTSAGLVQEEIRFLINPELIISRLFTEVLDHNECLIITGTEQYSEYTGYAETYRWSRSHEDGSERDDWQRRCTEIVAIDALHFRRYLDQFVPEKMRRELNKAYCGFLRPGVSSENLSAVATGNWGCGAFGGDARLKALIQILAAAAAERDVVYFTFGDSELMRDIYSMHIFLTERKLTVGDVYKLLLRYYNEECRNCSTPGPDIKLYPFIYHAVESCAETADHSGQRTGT
# Chain of UniProt Q8NFF5 (Q8NFF5 whole entry, looked up): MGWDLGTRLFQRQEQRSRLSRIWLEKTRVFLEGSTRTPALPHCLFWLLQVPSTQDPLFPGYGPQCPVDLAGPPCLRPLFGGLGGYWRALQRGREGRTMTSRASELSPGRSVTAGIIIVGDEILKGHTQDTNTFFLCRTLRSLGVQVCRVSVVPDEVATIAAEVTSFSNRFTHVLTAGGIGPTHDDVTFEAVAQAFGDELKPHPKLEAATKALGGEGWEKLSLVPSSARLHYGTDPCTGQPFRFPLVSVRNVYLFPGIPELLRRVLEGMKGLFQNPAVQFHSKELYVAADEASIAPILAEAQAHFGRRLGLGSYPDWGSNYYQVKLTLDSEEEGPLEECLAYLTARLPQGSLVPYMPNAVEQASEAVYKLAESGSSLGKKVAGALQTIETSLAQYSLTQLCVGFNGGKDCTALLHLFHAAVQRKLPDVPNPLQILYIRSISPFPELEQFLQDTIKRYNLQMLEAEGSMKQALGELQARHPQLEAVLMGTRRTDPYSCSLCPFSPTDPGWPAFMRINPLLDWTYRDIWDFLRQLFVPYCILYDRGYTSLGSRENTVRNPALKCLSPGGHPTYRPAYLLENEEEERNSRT
# Chain of UniProt Q86V48 (Q86V48 whole entry, looked up): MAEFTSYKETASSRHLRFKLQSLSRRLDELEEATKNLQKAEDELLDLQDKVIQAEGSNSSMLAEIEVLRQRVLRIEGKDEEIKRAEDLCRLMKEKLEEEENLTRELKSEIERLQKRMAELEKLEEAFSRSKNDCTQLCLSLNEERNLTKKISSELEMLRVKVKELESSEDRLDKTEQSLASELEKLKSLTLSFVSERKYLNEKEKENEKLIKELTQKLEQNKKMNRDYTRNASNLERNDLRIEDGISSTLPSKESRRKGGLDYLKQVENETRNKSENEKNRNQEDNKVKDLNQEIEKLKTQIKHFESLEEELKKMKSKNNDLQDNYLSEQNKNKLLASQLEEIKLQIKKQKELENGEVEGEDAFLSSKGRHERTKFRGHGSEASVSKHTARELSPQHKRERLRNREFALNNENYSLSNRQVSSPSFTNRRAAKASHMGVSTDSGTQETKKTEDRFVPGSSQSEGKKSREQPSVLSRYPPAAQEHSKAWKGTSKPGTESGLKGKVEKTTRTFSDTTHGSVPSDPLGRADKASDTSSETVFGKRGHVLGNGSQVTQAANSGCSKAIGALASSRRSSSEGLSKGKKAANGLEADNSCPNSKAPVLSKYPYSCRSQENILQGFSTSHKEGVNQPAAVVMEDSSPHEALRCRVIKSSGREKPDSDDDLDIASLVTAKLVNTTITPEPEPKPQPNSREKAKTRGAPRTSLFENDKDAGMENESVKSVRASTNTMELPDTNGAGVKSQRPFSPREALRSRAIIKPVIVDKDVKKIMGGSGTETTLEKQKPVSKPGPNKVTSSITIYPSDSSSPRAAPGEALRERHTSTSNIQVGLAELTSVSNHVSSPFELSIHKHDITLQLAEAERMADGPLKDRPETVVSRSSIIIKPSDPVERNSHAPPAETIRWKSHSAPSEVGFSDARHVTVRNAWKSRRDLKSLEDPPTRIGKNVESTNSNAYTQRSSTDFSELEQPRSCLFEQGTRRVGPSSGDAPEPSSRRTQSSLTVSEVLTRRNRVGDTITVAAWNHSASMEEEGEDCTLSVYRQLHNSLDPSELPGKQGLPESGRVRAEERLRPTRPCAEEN
# Chain of UniProt Q8N5F7 (Q8N5F7 whole entry): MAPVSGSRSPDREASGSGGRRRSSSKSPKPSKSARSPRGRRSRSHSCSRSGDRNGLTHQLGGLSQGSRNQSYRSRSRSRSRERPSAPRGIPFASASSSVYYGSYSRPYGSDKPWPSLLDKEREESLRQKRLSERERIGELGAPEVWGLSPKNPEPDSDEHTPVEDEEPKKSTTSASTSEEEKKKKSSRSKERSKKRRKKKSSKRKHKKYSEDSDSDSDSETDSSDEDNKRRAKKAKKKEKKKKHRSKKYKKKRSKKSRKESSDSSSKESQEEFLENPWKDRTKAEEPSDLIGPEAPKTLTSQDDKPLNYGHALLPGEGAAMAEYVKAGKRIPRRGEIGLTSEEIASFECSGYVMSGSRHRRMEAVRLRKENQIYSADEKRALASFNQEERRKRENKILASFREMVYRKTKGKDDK
# Chain of UniProt Q8NBN7 (Q8NBN7 whole entry): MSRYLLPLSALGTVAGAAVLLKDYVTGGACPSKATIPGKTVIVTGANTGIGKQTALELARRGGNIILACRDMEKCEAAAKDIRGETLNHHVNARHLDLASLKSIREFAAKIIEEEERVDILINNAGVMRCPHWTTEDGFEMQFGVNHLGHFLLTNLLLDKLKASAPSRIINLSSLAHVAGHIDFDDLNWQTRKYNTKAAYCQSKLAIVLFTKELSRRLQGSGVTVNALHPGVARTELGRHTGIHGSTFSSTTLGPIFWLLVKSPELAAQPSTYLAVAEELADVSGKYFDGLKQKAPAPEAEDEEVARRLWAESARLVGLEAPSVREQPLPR
# Chain of UniProt Q96SK2 (Q96SK2 whole entry, looked up): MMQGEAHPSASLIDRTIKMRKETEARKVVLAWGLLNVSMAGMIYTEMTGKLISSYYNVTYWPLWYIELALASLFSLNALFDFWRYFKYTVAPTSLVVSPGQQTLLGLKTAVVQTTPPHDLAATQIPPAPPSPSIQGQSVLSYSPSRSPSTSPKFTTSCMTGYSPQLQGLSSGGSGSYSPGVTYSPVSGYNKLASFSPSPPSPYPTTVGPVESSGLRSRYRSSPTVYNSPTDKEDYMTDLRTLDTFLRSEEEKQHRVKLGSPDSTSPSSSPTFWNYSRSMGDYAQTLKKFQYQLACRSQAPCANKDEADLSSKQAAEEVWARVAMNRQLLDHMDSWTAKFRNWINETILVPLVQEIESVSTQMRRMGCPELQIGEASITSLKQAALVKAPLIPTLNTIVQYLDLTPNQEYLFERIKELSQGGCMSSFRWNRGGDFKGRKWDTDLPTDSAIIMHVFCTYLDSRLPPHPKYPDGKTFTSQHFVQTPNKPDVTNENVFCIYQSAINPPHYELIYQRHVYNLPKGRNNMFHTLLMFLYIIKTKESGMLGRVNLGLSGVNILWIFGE
# Chain of UniProt Q96GX2 (Q96GX2 whole entry): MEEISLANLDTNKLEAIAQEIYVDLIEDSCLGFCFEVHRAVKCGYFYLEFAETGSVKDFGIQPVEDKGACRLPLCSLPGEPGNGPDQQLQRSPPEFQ
# Chain of UniProt Q9BRX5 (Q9BRX5 whole entry): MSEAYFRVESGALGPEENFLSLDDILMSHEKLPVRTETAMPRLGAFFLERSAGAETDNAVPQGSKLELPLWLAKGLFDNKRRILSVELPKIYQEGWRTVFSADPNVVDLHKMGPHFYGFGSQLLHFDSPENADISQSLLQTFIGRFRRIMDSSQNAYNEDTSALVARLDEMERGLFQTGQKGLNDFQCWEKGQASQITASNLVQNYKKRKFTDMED
row,Target,log2 ratio of iodoacetamide-alkyne labeling
1,RDH13 C30 (UniProt Q8NBN7),0.116
2,ZFYVE16 C895 (UniProt Q7Z3T8),0.597
3,PDLIM5 C449 (UniProt Q96HC4),0.0755
4,CWF19L1 C176 (UniProt Q69YN2),-0.136
5,FLAD1 C499 (UniProt Q8NFF5),1.06 (active)
6,UniProt Q7Z2T5_C239,1.28 (active)
7,DCUN1D4 C253 (UniProt Q92564),0.287
8,NSD1 C1689 (UniProt Q96L73),0.216
9,PTCD3 C642 (UniProt Q96EY7),0.535
10,AHCTF1 C521 (UniProt Q8WYP5),1.16 (active)
11,VPS8 C1371 (UniProt Q8N3P4),0.234
12,VPS13B C2907 (UniProt Q7Z7G8),0.889
13,TMEM209 C301 (UniProt Q96SK2),0.858
14,UniProt Q8NB37_C154,0.389
15,LUZP1 C969 (UniProt Q86V48),1.01 (active)
16,RANBP9 C610 (UniProt Q96S59),0.53
17,NKAP C349 (UniProt Q8N5F7),0.496
18,WDFY2 C290 (UniProt Q96P53),-0.231

row,Target,log2 ratio of iodoacetamide-alkyne labeling
1,ZFR C974 (UniProt Q96KR1),0.302
2,NOC3L C683 (UniProt Q8WTT2),0.191
3,CCT7 C29 (UniProt Q99832),1.51 (active)
4,ARID2 C1549 (UniProt Q68CP9),0.434
5,CCT7 C158 (UniProt Q99832),0.152
6,ATXN7L3B C75 (UniProt Q96GX2),1.03 (active)
7,NUP205 C877 (UniProt Q92621),0.102
8,SMCR8 C644 (UniProt Q8TEV9),0.488
9,KHSRP C296 (UniProt Q92945),0.00483
10,PARG C515 (UniProt Q86W56),1.16 (active)
11,GINS3 C188 (UniProt Q9BRX5),0.255
12,UniProt Q969V6_C326,1.42 (active)
13,STRBP C40 (UniProt Q96SI9),0.168
14,HEATR3 C173 (UniProt Q7Z4Q2),0.137
15,UniProt Q9BSH4_C256,-0.207
16,UniProt Q86YR5_C515,1.7 (active)
17,HSDL2 C11 (UniProt Q6YN16),0.0294
